Screens deposited in PubChem BioAssay by National Center for Advancing Translational Sciences (NCATS).
Most compounds without a hit are left out; they make up all but 2.4% or so of the library.
Pol iota inh – inhibitors of human DNA polymerase iota; Pol iota fluorescent replication assay, 10 min; Potency, µM (top dose mostly 115 µM), inactives show at the top dose activity, negative = inhibition, actives largely listed as inhibitors; 390,000 compounds, 1% hits; AID 588590
Target sequence (Q9UNA4 whole entry, looked up): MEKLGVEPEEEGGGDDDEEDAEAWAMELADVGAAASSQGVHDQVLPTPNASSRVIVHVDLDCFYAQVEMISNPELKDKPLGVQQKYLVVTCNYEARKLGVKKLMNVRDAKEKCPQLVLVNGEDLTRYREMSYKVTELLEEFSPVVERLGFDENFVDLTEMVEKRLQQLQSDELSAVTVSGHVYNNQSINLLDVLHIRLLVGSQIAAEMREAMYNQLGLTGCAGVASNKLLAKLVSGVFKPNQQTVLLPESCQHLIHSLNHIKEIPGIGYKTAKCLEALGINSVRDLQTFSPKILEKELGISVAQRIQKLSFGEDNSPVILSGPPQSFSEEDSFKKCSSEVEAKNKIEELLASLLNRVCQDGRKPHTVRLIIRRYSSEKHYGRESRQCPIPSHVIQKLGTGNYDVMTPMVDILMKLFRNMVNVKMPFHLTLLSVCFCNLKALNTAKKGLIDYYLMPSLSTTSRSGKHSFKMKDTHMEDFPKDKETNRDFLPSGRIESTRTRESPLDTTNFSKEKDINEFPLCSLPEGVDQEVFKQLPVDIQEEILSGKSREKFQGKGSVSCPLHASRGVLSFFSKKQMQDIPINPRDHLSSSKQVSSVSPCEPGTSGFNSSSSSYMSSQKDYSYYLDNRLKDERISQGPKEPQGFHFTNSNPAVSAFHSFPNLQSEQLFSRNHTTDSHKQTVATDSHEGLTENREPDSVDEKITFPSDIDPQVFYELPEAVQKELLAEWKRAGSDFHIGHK
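Fluorescent replication assay read twice, at 0 min and 10 min after adding 50 nM (final) substrate. Enzyme (10 nM) and compounds were first incubated 15 min at room temperature; enzyme-free buffer wells were negative controls.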
Pol beta inh – blocks human DNA polymerase beta activity | P06746 | Pol beta primer extension/strand displacement, fluorescence kinetic | Potency, µM (series often up to 114 µM), inactives show top-dose activity change, negative = inhibition, usual class: inhibitors | 340,000 compounds, 1.3% hits; note: % is set by controls: 0 for no effect and ±100 for the full control effect
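Human Pol beta at 10 nM; strand-displacement substrate 50 nM final. Compound exposure 15 min at room temperature before start, reaction 10 min at room temperature.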
POLH inh – DNA polymerase eta (human) inhibition; 390,000 compounds, 1.2% hits; AID 588591; recombinant Pol eta, fluorescent DNA replication assay; Potency, µM (titrated, usually from 114 µM), for the others: at the highest dose activity change, negative = inhibition, usual class: inhibitors; Q9Y253; note: % is set by controls: 0 for no effect and ±100 for the full control effect
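Pol eta at 10 nM preincubated with compounds 15 min at room temperature; reaction started with fluorescent substrate (50 nM final) and read kinetically at 0 and 10 min.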
FEN1 inh – blocks human flap endonuclease 1. P39748. Recombinant FEN1 flap cleavage, fluorescence, 15 min. Potency, µM (doses to about 114 µM), for inactives: top-dose activity change, negative = inhibition, most hits filed as inhibitors. 390,000 compounds, 0.35% hits; note: % is set by controls: 0 for no effect and ±100 for the full control effect; nearly all actives have a fitted effect of over 65% in size
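Recombinant FEN1 (10 nM) was preincubated with pin-transferred compounds for 15 min at room temperature, then flap DNA substrate (50 nM final) was added. Plates were read at 0 and 15 min, and normalized concentration–response data were fitted to a four-parameter Hill equation.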
POLK inh – DNA polymerase kappa (human) inhibition; Potency, µM (titrated, usually from 107 µM), for the others: at the highest dose activity, negative = inhibition, usual class: inhibitors; Q9UBT6; purified Pol kappa, fluorescent DNA synthesis assay, 10 min; 400,000 compounds, 0.53% hits; note: % is set by controls: 0 for no effect and ±100 for the full control effect
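Enzyme at 10 nM met test compounds for 15 min at room temperature. Substrate addition (50 nM final) began the reaction, which was monitored by fluorescence at 0 and 10 min.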
WRN inhibitor – blocks human WRN helicase; 360,000 compounds, 0.46% hits; AID 651768; WRN helicase unwinding, fluorescent forked duplex, kinetic; Potency, µM (highest dose often 114 µM), without a hit: at the top dose activity change, negative = inhibition, usual class: inhibitors; note: % is set by controls: 0 for no effect and ±100 for the full control effect; nearly all actives have a fitted effect of over 55% in size
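Enzyme (20 nM final) and test compound sit together 15 min at room temperature before substrate addition. Substrate is a single-forked duplex oligonucleotide (100 nM) labelled with fluorophore and quencher, with 2 mM ATP; helicase unwinding raises red fluorescence, read kinetically.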
* hit, by the source's call; ? = inconclusive; · = not tested or not shown; [ ] = another dose, or the depositor's remark. Calls come from the whole dose curve; as a rule, active = well fitted curve in the direction sought with a large enough effect; inconclusive = small, poorly fitted or top-dose-only effect, or another doubt; inactive = no such curve, though single readings can be large; an effect the other way counts as inactive or inconclusive. Potency is the fitted concentration of half-maximal effect.

SMILES	Pol iota inh	Pol beta inh	POLH inh	FEN1 inh	POLK inh	WRN inhibitor
CC1(C)C(=O)Nc2ccccc2N1C(=O)COc1ccc(S(=O)(=O)N2CCOCC2)cc1Cl	?	25.1µM*	?	-7.4%	-19.5%	-31.4%[57.1 µM]
N#C/C(=C\c1ccc(Sc2nc3ccccc3[nH]2)o1)c1ccccc1	-0.8%	-1.3%	?	-10.5%	-5.6%	-10.9%
COc1cc(/C=C/c2ccnc3ccccc23)ccc1N(C)C	0.0%	·	·	?	3.8%	·
Cc1ccccc1OCCC(=O)OCC(=O)N1c2ccccc2NC(=O)C1(C)C	?	·	?	12.2%	-13.9%	2.5%
NC(=S)n1[nH]c(-c2ccc([N+](=O)[O-])cc2)c(N=Nc2ccc(Cl)cc2)c1=O	20µM*	?	?	?	?	?
Cc1cccc(-c2nc(SCC(=O)Nc3cccc(C(F)(F)F)c3)n3[nH]c(=O)cc3n2)c1	?	39.8µM*	-19.5%	-20.9%	-26.4%	·
COc1cccc(=O)c2c(C)n(C)c(C)c12	39.8µM*	25.1µM*	?	-2.2%	?	-28.4%
Cn1c(SCC(=O)c2ccc(O)c(O)c2)nnc1-c1ccccc1	?	4.6%	-25.8%	-6.6%	-36.5%	-8.5%[11.6 µM]
COc1ccc2c(CC(=O)N3CCN(S(=O)(=O)c4ccc(F)cc4)CC3)coc2c1	?	·	31.6µM*	-9.8%	?	-27.6%
CC(C)c1nc2sc3c(SCC(=O)NCc4ccco4)ncnc3c2c2c1CCC2	?	22.4µM*	6.31µM*	?	79.4µM*	?
COc1ccc2[nH]c(-c3ccc(F)cc3F)cc(=O)c2c1	·	·	·	·	-2.4%	·
O=C(COc1ccccc1/C=C\c1nc(O)c([N+](=O)[O-])c(=O)[nH]1)Nc1ccccc1	?	-3.0%	28.2µM*	-22.1%	-11.2%	?
Cc1ccc(-c2nc(CS(=O)CC(=O)N3CCN(c4ccc(Cl)cc4)CC3)c(C)o2)cc1 (stereo not given)	-14.1%	-21.4%	-15.5%	-1.9%	2.0%[60.1 µM]	·
C#CCOCCOCCOCCNc1nc(N2CCN(C(=O)Cn3cc(CCCCN)nn3)CC2)nc(N2CCN(C(=O)Cn3cc(CCCN=C(N)N)nn3)CC2)n1	35.5µM*	·	4.2%	-5.8%	?	1.0%
COc1ccc(-c2cn3c(n2)sc2cc(C(=O)NCCCN4CCN(C)CC4)ccc23)cc1	5.6%	1.8%	?	16.6%	-18.2%	·
CCC(/C=C1\Sc2ccc(OC)cc2N1CC)=C\c1sc2ccc(OC)cc2[n+]1CCCS(=O)(=O)[O-]	120.8%	8.91µM*	?	?	22.8%[60.1 µM]	31.9%
Cc1ccc(S(=O)(=O)C2CCN(c3nc(-c4cccs4)nc4ccccc34)CC2)cc1	-25.6%	·	·	-2.1%	-25.4%	·
Cc1ccsc1C=Nc1ccc(O)cc1	12.6µM*	?	14.1µM*	-16.5%	89.1µM*	35.5µM*
CC1OC(OCC2OC(Oc3c(-c4ccc(O)c(O)c4)oc4cc(O)cc(O)c4c3=O)C(O)C(O)C2O)C(O)C(O)C1O (stereo not given)	·	·	·	·	6.31µM*	·
CC(=O)NC1=NN(C(C)=O)C(C)(c2ccccc2)S1 (stereo not given)	6.9%	7.08µM*	-1.7%	-3.4%	-8.0%[60.1 µM]	-6.9%
O=S(=O)(c1ccc2ccccc2c1)N1CCN(c2nc(-c3ccccc3)nc3ccccc23)CC1	10.9%	·	·	-8.1%	-20.1%	·
O=C(CSc1nnc(-c2ccco2)c(-c2ccco2)n1)Nc1ccccc1	5.01µM*	-120.9%	2.82µM*	?	20µM*	35.5µM*
Cc1ccnc(NC(c2ccccc2)c2ccc3cccnc3c2O)c1 (stereo not given)	87.4%	·	-18.3%	-18.3%	-6.4%	-6.7%
CC12CCC=CC1C(c1ccc(/C=C/c3ccccc3)cc1F)N(Cc1ccccc1)C2=O (stereo not given)	-17.7%	·	·	-19.1%	0.0%	·
COc1ccc(-c2nc3ccc(C)cn3c2NCc2ccccc2)cc1SC1CCCCC1	22.4µM*	·	44.7µM*	5.3%	10.5%	10.9%
SMILES	Pol iota inh	Pol beta inh	POLH inh	FEN1 inh	POLK inh	WRN inhibitor
Cn1c(=O)c2c(nc(CN3CCN(c4ccccc4F)CC3)n2Cc2ccc(F)cc2)n(C)c1=O	19.5%	-11.4%	-23.3%	-19.4%	-4.0%	·
O=C(O)Cc1ccc2c(c1)N(S(=O)(=O)c1cccs1)CC(C(=O)O)O2 (stereo not given)	30.8%	2.8%	2.3%	-3.4%	-4.2%	9.8%
CCCCOC(=O)C1=C(C)N(C)C(=O)NC1c1cc2c(cc1Br)OCO2 (stereo not given)	·	·	-12.5%	·	·	3.1%
COc1ccc(CCN2C(=O)C=CC2=O)cc1OC	31.2%	·	-19.1%	2.0%	-12.4%	31.6µM*
COc1cccc(Nc2nnc(-c3cc4ccc(O)cc4oc3=O)s2)c1	?	?	·	-20.9%	0.5%[60.1 µM]	·
COCCn1c(=O)c(-c2ccc(Cl)cc2)nc2cncnc21	·	·	·	·	-1.5%[60.1 µM]	·
COC(=O)c1sccc1S(=O)(=O)N(CC(=O)NCc1ccccc1)c1ccc(C)cc1	20.0%	-2.0%	-15.0%	-0.8%	0.0%	·
COc1ccccc1OCCCSc1nc(-c2ccc(C(C)(C)C)cc2)nc2cc(=O)[nH]n12	?	?	79.4µM*	-12.9%	?	·
NS(=O)(=O)c1cccc(NC(=O)c2ccc3nc[nH]c3c2)c1	?	50.1µM*	79.4µM*	1.3%	?	?
CCOC(=O)C1=C(N)Oc2ccc(Br)cc2C1C(C#N)C(=O)OCC (stereo not given)	·	·	·	·	-19.1%[60.1 µM]	·
Cc1ccccc1C(=O)N1CCC(N2CCN(Cc3ccc(F)cc3)C(=O)C2=O)CC1	8.9%	3.6%	-17.3%	5.0%	2.9%	·
Cc1nc2c(nc1C)C(=O)c1ccccc1C2=O	12.7%	·	?	-3.9%	-15.1%	-9.3%
COc1ccc(-c2cc(C(F)(F)F)n3nc(C(=O)NCC45CC6CC(CC(C6)C4)C5)cc3n2)cc1OC	-3.6%	3.2%	-0.5%	11.0%	-15.2%	·
O=C(O)C1CC=CCC1C(=O)Nc1ccc(F)c(F)c1 (stereo not given)	9.6%	59.3%	3.3%	-10.9%	-11.9%	-3.5%
S=c1[nH]nc(-c2ccco2)n1/N=C/C=C/c1ccccc1	8.4%	12.7%	-20.9%	-0.3%	4.2%	-9.4%
O=C1C=CC2=C3c4cc(O)c(O)cc4C[C@]3(O)COC2=C1	·	·	·	·	7.08µM*	·
